Screening results deposited in PubChem by National Center for Advancing Translational Sciences (NCATS).
FMDV inh: foot and mouth disease virus antiviral activity; actives 1.2% (n = 410,000); FMDV antiviral cell-based qHTS; Potency, µM (highest dose often 57.9 µM), hits mostly inhibitors; AID 1159524; calls by dose curve; tested in HEK293T cells; also: read-out not given here; nearly all actives have a fitted effect of over 45% in size
Marburg entry inh: blocks Marburg virus binding to or entry into cells; Marburg virus pseudotyped entry inhibition, cell reporter; Potency, µM (doses to about 37.8 µM), hits mostly inhibitors; actives 1.8% (n = 300,000); AID 540276; calls by dose curve; tested in HEK293 cells
HCMV antiviral: blocks human cytomegalovirus replication | HFF cells, HCMV-luciferase reporter, 72 h; active compounds read low | actives 4.5% (n = 410,000) | activity change, negative = inhibition, % at 57.5 µM; in the data active = activity change below about -60%; inconclusive = no clear call, values can overlap the other calls; inactive = above about -39%
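HFF cells seeded 16 h at 37C, treated with compounds, infected with luciferase-reporter HCMV at MOI 1 PFU/cell; luciferase read at 72 h post infection, normalized to buffer-only and Salinomycin controls.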
LASV entry inh: Lassa virus entry inhibition; Potency, µM (top dose mostly 37.9 µM), hits mostly inhibitors; Lassa virus pseudotype entry inhibition, cell reporter; actives 1.2% (n = 300,000); AID 540256; calls by dose curve; tested in HEK293 cells; also: nearly all actives have a fitted effect of over 50% in size
Each line names hits and unclear results; the compound was inactive in the other large screens. Sampled rows, rich in hits. Any-hit rate of the full collection: about 6.2%.

COc1ccc(-c2nn(-c3ccccc3)cc2C2NC(=O)NC(C)=C2C(=O)OC(C)C)cc1Cl (stereo not given)	LASV entry inh inconclusive
Cc1cccc(NS(=O)(=O)c2cccc(C(=O)N3CCN(c4ccccn4)CC3)c2)c1	Marburg entry inh inconclusive, LASV entry inh inconclusive
CCN(CC)S(=O)(=O)c1cccc(NC(=O)CSc2nc3ccccc3[nH]2)c1	FMDV inh inconclusive, Marburg entry inh inconclusive, HCMV antiviral inconclusive
Cc1ccc(C(=O)CSC2=C(C#N)C(c3ccco3)C3=C(CC(C)(C)CC3=O)N2)cc1 (stereo not given)	Marburg entry inh inconclusive, HCMV antiviral -68, LASV entry inh inconclusive
Cc1nc2ccccc2n1CC(=O)NC1CCCCCC1	FMDV inh inconclusive, HCMV antiviral -62 (no result: Marburg entry inh, LASV entry inh)
Cc1ccc(CNC(=O)CSc2ncc3c(n2)-c2ccc(Cl)cc2N(Cc2ccccc2)S3(=O)=O)cc1	LASV entry inh inconclusive (no result: Marburg entry inh)
CCN(CC)c1ccc(NC(=O)c2cccc(OC)c2)c(C)c1	Marburg entry inh inconclusive, LASV entry inh inconclusive
COc1ccc(C2(O)CCN(CC(=O)Nc3nc(-c4ccccc4)cs3)CC2)cc1	FMDV inh 28.2µM, Marburg entry inh inconclusive, LASV entry inh inconclusive
CCn1c2ccccc2c2cc(C3C(C#N)=C(N)Oc4n[nH]c(COC)c43)ccc21 (stereo not given)	FMDV inh inconclusive, Marburg entry inh 5.2µM, LASV entry inh inconclusive
CCc1ccc(C2c3[nH]c4ccccc4c3CCN2C(=O)CN2CCN(CC)CC2)cc1 (stereo not given)	Marburg entry inh 13µM, LASV entry inh inconclusive
CCCCCOc1ccccc1CN1C(=O)C(=O)c2cc(C)ccc21	HCMV antiviral -93.4
O=C(c1cc(-c2ccccc2O)on1)N1CCCCC1	Marburg entry inh inconclusive, LASV entry inh inconclusive
O=S(=O)(Nc1cccc(-c2ccc(N3CCCCC3)nn2)c1)c1ccc(Cl)s1	LASV entry inh inconclusive (no result: Marburg entry inh)
COc1ccc(C(CC(=O)c2ccccc2)S(=O)(=O)c2ccc(C)cc2)cc1 (stereo not given)	HCMV antiviral -105
Cc1cc2c(cc1NC(=O)c1ccc(C(C)(C)C)cc1)n(C)c(=O)c(=O)n2C	none (no result: Marburg entry inh)
COc1cccc([C@H]2C(C(=O)c3sc(C)nc3C)=C(O)C(=O)N2CCN2CCOCC2)c1OC	none (no result: FMDV inh, HCMV antiviral, LASV entry inh)
CCOC(=O)CCN1C(=O)[C@H]2[C@H]3[C@H](O)[C@H](O)C/C(=N\OCc4ccccc4)[C@@H]3CC[C@H]2C1=O	none (no result: FMDV inh, HCMV antiviral, LASV entry inh)
CC1(C)CC(=O)c2cc(OCC(=O)NCCCN3CCN(c4ccc(F)cc4)CC3)ccc2O1	FMDV inh inconclusive, Marburg entry inh 23.1µM, HCMV antiviral inconclusive, LASV entry inh inconclusive
COc1c(O)ccc(C2NC(=O)NC(C)=C2C(=O)Nc2ccccc2C)c1[N+](=O)[O-] (stereo not given)	HCMV antiviral -63
CC1O[C@@H](OC2CC(O)[C@@]3(CO)C4C(O)C[C@@]5(C)C(C6=CC(=O)OC6)CC[C@]5(O)C4CC[C@]3(O)C2)C(O)C(O)C1O (stereo not given in full)	none (no result: Marburg entry inh, HCMV antiviral, LASV entry inh)
OCCN1CCN(CC/C=C2/c3ccccc3Sc3ccc(C(F)(F)F)cc32)CC1	Marburg entry inh 8.9µM, LASV entry inh 5.8µM
O=C(Nc1ccc(N2CCN(C(=O)c3ccccc3)CC2)cc1)c1cccs1	LASV entry inh inconclusive
NCCc1ccn[nH]1	HCMV antiviral -67 (no result: Marburg entry inh, LASV entry inh)
O=C(COc1ccc(C(=S)N2CCOCC2)cc1)N1CCOCC1	Marburg entry inh inconclusive
COc1ccc(NC(=O)Cn2c(=O)n(CCCCCC(=O)NCc3ccc4c(c3)OCO4)c(=O)c3sccc32)cc1Cl	none
O=C(c1ccc(S(=O)(=O)c2ccc(F)cc2)c([N+](=O)[O-])c1)N1CCCCCC1	FMDV inh 13µM, Marburg entry inh inconclusive, HCMV antiviral inconclusive, LASV entry inh inconclusive
Cc1cccc(NC(=O)N2CCN(Cc3ccc(Cl)cc3)CC2)c1	Marburg entry inh inconclusive, HCMV antiviral -62.9, LASV entry inh inconclusive
CCNC(=S)N=Nc1c(O)[nH]c2ccc(C(C)C)cc12	HCMV antiviral -65.8, LASV entry inh 3.55µM
CCC(=O)n1nc(-c2ccccc2)nc1SCC(=O)Nc1ccc(C)cc1	none
COCCCN=C1NN=C(c2cc(C)n(Cc3ccccc3Cl)c2C)CS1	Marburg entry inh inconclusive, HCMV antiviral -65, LASV entry inh inconclusive
COc1ccc(CC2C(=O)NC(C)C(=O)N(C)C3Cc4ccc(cc4)Oc4cc(ccc4O)CC(C(=O)NC(C)C(=O)NC(C)C(=O)N2C)N(C)C3=O)cc1 (stereo not given)	Marburg entry inh inconclusive, HCMV antiviral -101, LASV entry inh inconclusive
O=C(Nc1ccccc1)c1nc2ccccc2s1	Marburg entry inh inconclusive, LASV entry inh 11µM
O=C(c1ccccc1)N1CCOC12CCN(c1ncc(C(F)(F)F)cc1Cl)CC2	FMDV inh 16µM, HCMV antiviral -61, LASV entry inh inconclusive
Nc1cccc2nsnc12	Marburg entry inh inconclusive
CC(C)CCn1c(Sc2nc3ccccc3o2)nc2c1c(=O)[nH]c(=O)n2C	Marburg entry inh inconclusive, HCMV antiviral -78
CC(=O)NNC(=O)CN1C(=O)/C(=C/c2ccccc2)SC1=S	HCMV antiviral inconclusive (no result: Marburg entry inh, LASV entry inh)
